VP16 counter: VP16 counterscreen qHTS for inhibitors of ROR gamma transcriptional activity; Drosophila S2 Gal4-VP16 UAS-luciferase, luminescence, 20 h; Potency, µM (top dose mostly 53.6 µM), for the others: top-dose activity, negative = inhibition, hits mostly inhibitors; 3.5% of 310,000 active;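 also: Gal4-VP16 expression switched on by copper sulfate through the metallothionein promoter; nearly all actives have a fitted effect of over 50% in size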
RORgamma inh: qHTS for inhibitors of ROR gamma transcriptional activity | Drosophila S2 Gal4-RORgamma UAS-luciferase reporter, 20 h | Nuclear receptor ROR-gamma (Mus musculus), P51450 | 5.4% of 310,000 active | Potency, µM (highest dose often 53.6 µM), for inactives: at the highest dose activity change, negative = inhibition, actives largely listed as inhibitors | AID 2551, 2010; also: nearly all actives have a fitted effect of over 60% in size
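Schneider cells (Drosophila), stable Gal4 DBD–ROR gamma + UAS-luc; 1 hr cmpd preincubation; Cu2+ induction 700 uM final; 20 hr ambient; luminescence.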
TDP1 cell noCPT: qHTS for Inhibitors of human tyrosyl-DNA phosphodiesterase 1 (TDP1): qHTS in cells in absence of CPT; DT40 Tdp1-/- hTDP1 cells, no CPT, ATP luminescence, 48 h; Potency, µM (highest dose often 46.2 µM), without a hit: at the highest dose activity change, negative = growth inhibition, usual class: inhibitors; 15% of 420,000 active; also: nearly all actives have a fitted effect of over 55% in size
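Stably hTDP1-transfected Tdp1-null chicken DT40 cells were treated with library compounds minus camptothecin and grown for at least 48 hr at 37 °C, after which cellular ATP was quantified by luminescence.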
DT40 TDP1 CPT: qHTS for Inhibitors of human tyrosyl-DNA phosphodiesterase 1 (TDP1): qHTS in cells in presence of CPT | chicken DT40 Tdp1-/-;hTDP1 cells + 20 nM CPT, ATP luminescence, 48 h | 12% of 420,000 active | Potency, µM (doses to about 46.2 µM), without a hit: top-dose activity change, negative = growth inhibition, actives largely listed as inhibitors; also: nearly all actives have a fitted effect of over 55% in size
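Chicken DT40 Tdp1-/- cells complemented with human TDP1, 400 cells/well, exposed to compounds plus 20 nM camptothecin for at least 48 h at 37 C; viability read as ATP content by CellTiter-Glo luminescence.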
TDP1 block: qHTS Assay for Inhibitors of Tyrosyl-DNA Phosphodiesterase (TDP1); Tyrosyl-DNA phosphodiesterase 1 (Homo sapiens), Q9NUW8; recombinant TDP1, AlphaScreen DNA substrate cleavage; Potency, µM (top dose mostly 130 µM), for inactives: top-dose activity change, negative = inhibition, usual class: inhibitors; 0.28% of 350,000 active; AID 485290, 2010; also: nearly all actives have a fitted effect of over 40% in size
Target sequence (Q9NUW8 whole entry, looked up): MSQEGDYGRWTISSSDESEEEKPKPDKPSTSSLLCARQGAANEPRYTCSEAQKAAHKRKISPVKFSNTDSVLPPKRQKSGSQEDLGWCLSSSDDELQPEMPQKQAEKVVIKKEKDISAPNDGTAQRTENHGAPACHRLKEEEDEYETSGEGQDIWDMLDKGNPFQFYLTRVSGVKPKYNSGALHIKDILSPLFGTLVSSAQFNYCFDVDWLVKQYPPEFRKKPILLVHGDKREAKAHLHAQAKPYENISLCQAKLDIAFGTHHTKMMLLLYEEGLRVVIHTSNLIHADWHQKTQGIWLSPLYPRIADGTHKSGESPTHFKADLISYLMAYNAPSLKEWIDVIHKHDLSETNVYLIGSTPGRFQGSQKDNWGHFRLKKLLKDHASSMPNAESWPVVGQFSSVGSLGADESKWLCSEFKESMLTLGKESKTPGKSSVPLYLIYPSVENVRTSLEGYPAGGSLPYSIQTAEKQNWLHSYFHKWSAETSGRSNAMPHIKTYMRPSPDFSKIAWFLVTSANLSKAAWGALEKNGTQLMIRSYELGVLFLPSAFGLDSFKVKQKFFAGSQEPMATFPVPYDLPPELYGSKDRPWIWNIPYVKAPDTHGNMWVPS
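Tdp1 1 nM final; 15 min RT w/ cpd; substrate 15 nM, 5 min; beads 10 ug/ml, 10 min; AlphaScreen read. Neg ctrl: no enzyme.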
The depositor's hits bear a star; u = inconclusive; x = no result shown; [ ] = another dose, or the depositor's remark. Compounds with a hit are over-represented: about 19% of the library has one in this group of screens. Calls follow the shape of the dose curve; as a rule, active = well fitted curve in the direction sought with a large enough effect; inconclusive = small, poorly fitted or top-dose-only effect, or another doubt; inactive = no such curve, though single readings can be large; an effect the other way counts as inactive or inconclusive. % is scaled to controls: 0 for no effect and ±100 for the full control effect; potency is read from the fitted curve at half-maximal effect.

SMILES	VP16 counter	RORgamma inh	TDP1 cell noCPT	DT40 TDP1 CPT	TDP1 block
CC(C(=O)N1CCc2ccccc21)N(C)CC(=O)Nc1ccccc1Cl (stereo not given)	x	x	u	u	-3%[56.1 µM]
CCc1cc2c(=O)c(-c3nc4ccccc4n3C)c(C)oc2c(CN2CCN(C)CC2)c1O	-7%	5%	x	x	4%[56.1 µM]
CCOC(=O)c1nnn2c1nc(Nc1cccc(C(F)(F)F)c1)c1ccccc12	-2%	18%	5.8µM*	10µM*	x
FC(F)(F)c1cc(CO[C@H]2CCCN[C@H]2c2ccccc2)cc(C(F)(F)F)c1	-28%	25µM*	13µM*	11µM*	-12%[56.1 µM]
NC(N)=N/N=C/c1cc([N+](=O)[O-])ccc1O	-8%	18%	2%	5%	-1%
CCOc1ccc(-c2nc(N)ncc2Oc2ccc(OC)cc2)c(O)c1	-2%	u	2%	-5%	8%
CCCCOC(=O)n1c(SCC(=O)N(CC)CC)nc2ccccc21	-1%	12%	u	21µM*	5%
CCCN(CC(=O)Nc1ccccc1Br)CC(=O)Nc1ccc(F)c(F)c1F	4%	-3%	u	u	1%
CC(C)c1ccc(C(=O)N2CCCC(c3cc(C(=O)NCc4ccccc4)no3)C2)cc1 (stereo not given)	x	x	15µM*	13µM*	x
CC(C)n1c(O)c(N=NC(=O)CNC(=O)CCc2ccccc2)c2ccccc21	-2%	1%	u	5%	x
CN(C)S(=O)(=O)c1cccc(NC(=O)CCc2nc3sc4c(c3c(=O)[nH]2)CCCC4)c1	x	x	u	16µM*	1%
CC(C)(C)c1ccc(NS(=O)(=O)c2ccc(N)cc2)cc1	-18%	1%	u	2%	3%
COc1cc(CNC2CCCC2)cc(Cl)c1OCc1ccccc1F	-12%	-34%	13µM*	16µM*	1%
COc1ccc(Cl)cc1-c1cc(C(=O)NCc2cccc(C(F)(F)F)c2)[nH]n1	x	x	u	7.3µM*	x
C[C@@H]1ON(C)[C@H]2C[C@H]3c4[nH]c5ccc(-c6ccc7c(c6)OCO7)cc5c4CCN3C(=O)[C@@H]12	x	x	9.2µM*	13µM*	x
O=C(NNS(=O)(=O)c1ccccc1Cl)C1COc2ccccc2O1 (stereo not given)	x	x	-20%	-6%	0%
CCOC(=O)Cn1c(=O)oc2cc(S(=O)(=O)N3CCN(c4cccc(C)c4)C(C)C3)ccc21 (stereo not given)	x	x	u	u	5%
Cc1nonc1C(=O)N/N=C/c1ccc([N+](=O)[O-])o1	u	u	18µM*	5.8µM*	-7%
CCN(CC)C(=O)Cn1cc(SCC(=O)NC)c2ccccc21	2%	-3%	1%	5%	4%
NC(=O)CSc1nnc(Cc2cccs2)n1C1CCCCC1	9%	2%	22%	0%	3%
CCN(CC)c1ccc2cc(C(=O)NNC(=O)c3ccc(S(=O)(=O)N4CCCCC4)cc3)c(=O)oc2c1	1%	12%	u	u	1%
O=[N+]([O-])c1ccc(OCCn2cnc3ccccc32)cc1	6%	8%	u	-14%	5%
COc1ccc2c(c1)O[C@@H](c1cccc(C(F)(F)F)c1)[C@H](OC(=O)Nc1ccc(OC(F)F)cc1)C2=O	0%	-8%	21µM*	u	14%
O=S1(=O)CCO[C@H]2Cc3ccccc3[C@H]2N1Cc1cccc(C(F)(F)F)c1	8%	6%	u	u	x
O=C(C1CCCN(S(=O)(=O)c2ccc(F)cc2)C1)N1CCCCC1 (stereo not given)	-10%	13%	23µM*	-15%	3%
CC1CCN(C(=S)NC(=O)c2ccc(C(C)(C)C)cc2)CC1	x	x	u	23µM*	6%
CCCC(=O)N(CC(=O)Nc1sc(C)c(C)c1C(N)=O)Cc1ccccc1	7%	17%	6.5µM*	12µM*	6%
Cc1ccc(N2CC(C)Cn3c2nc2c3c(=O)n(CC(=O)OCc3ccccc3)c(=O)n2C)cc1C (stereo not given)	-8%	-22%	18µM*	11µM*	1%
COc1cc2nc(Cl)nc(NC(C)C)c2cc1OC	x	x	16µM*	14µM*	x

Screens (PubChem)
